Assay outcomes from PubChem.
ELG1 DNA repair: blocks ELG1-dependent DNA repair in HEK293T cells; Potency, µM (highest dose often 46.1 µM), actives largely listed as inhibitors; 330,000 tested, 2.3% active; AID 504467; HEK293T ELG1-luciferase reporter, luminescence, 16 h; DNA damage induced by 5-fluorouridine; further: nearly all actives have a fitted effect of over 55% in size
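Cells (2,000 per well) received 5-fluorouridine plus test compound or DMSO and were incubated 16 hr at 37 °C, 5% CO2. Luciferase activity was read by luminescence 30 min after ONE-Glo addition; signal suppression marked inhibition of damage-induced ELG1 function.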
BRCA1 expr act: increases BRCA1 expression | MCF7-BRCA1-FFLuc reporter, luminescence, 48 h; response scale: scaled: vehicle 0%, 10 µM genistein 100% | Potency, µM (titrated, usually from 46.1 µM), most hits filed as activators | 380,000 tested, 1.1% active; further: nearly all actives have a fitted effect of over 80% in size
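First, MCF7-BRCA1-FFLuc cells (2000/well) attach for 2 h; next, compounds are pin-added and incubated 48 h at 37 °C; finally, luciferase reagent is added and luminescence read after 15 min.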
RORgamma inh: blocks mouse ROR gamma transcriptional activity; 310,000 tested, 5.4% active; P51450; Drosophila S2 Gal4-RORgamma UAS-luciferase reporter, 20 h; Potency, µM (highest dose often 53.6 µM), most hits filed as inhibitors; AID 2551; further: nearly all actives have a fitted effect of over 60% in size
Target sequence (P51450 whole entry, looked up, the tested form may be a part): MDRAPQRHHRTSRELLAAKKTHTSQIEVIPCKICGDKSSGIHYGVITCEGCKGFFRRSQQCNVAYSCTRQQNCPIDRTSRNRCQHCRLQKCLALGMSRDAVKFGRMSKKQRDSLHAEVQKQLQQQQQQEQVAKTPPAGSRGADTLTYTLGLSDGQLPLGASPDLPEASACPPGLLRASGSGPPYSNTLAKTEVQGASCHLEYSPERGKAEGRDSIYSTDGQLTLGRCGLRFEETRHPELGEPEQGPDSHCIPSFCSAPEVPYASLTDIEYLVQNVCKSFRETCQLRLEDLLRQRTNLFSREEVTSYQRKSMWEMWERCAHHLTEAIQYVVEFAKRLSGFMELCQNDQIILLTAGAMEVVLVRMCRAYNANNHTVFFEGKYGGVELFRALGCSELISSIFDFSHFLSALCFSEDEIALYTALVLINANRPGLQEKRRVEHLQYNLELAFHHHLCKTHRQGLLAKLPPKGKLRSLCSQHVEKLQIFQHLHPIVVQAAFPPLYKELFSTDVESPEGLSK
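A Gal4/UAS one-hybrid system in insect cells: metallothionein-promoter Gal4–ROR gamma fusion plus Photinus luciferase reporter. Copper sulfate 700 uM final, 20 hr ambient incubation, luminescent detection after 10 min with reagent.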
Giardia killer: Giardia lamblia killing. Giardia lamblia trophozoite viability. 340,000 tested, 0.15% active. activity change, % at 7.66 µM, hits read low; in the data active means activity change below about -80%; inconclusive means between about -30% and that limit;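 further: parasites exposed to compound for two days anaerobically before the ATP read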
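Anaerobic 48 hrs incubation at 37 deg C of 100 trophozoites/well with test compounds; ATPLite 1-Step luminescence, 15-30 min RT, reports cellular ATP as viability.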
Gal4-VP16 FLuc: inhibits Gal4-VP16 luciferase reporter, ROR gamma counter-screen. Drosophila S2 Gal4-VP16 UAS-luciferase, luminescence, 20 h. 310,000 tested, 3.5% active. AID 2546. Potency, µM (series often up to 53.6 µM), usual class: inhibitors;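 further: Gal4-VP16 expression switched on by copper sulfate through the metallothionein promoter; nearly all actives have a fitted effect of over 50% in size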
p53 reactivator: restores transcriptional activity of mutant p53; H1299 p53-A138V BP100-luciferase reporter, luminescence, 24 h; Potency, µM (highest dose often 92.2 µM), hits mostly activators; 320,000 tested, 0.063% active; AID 504706; further: nearly all actives have a fitted effect of over 45% in size
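p53-null H1299 cells stably carrying temperature-sensitive p53-A138V and a BP100-luciferase reporter were pinned with compounds (4-point, 1:5 series) and held 24 hrs at 37 deg C. Luminescence was read 10 min after detection reagent.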
Hits are given with their value; n = inactive; u = inconclusive; x = no result given; [ ] = remark or other dose. Sampled rows, rich in hits. Any-hit rate of the full collection: about 7.6%. Unless noted, the call rests on the fitted dose curve; in most records, active means well fitted curve in the direction sought with a large enough effect; inconclusive means small, poorly fitted or top-dose-only effect, or another doubt; inactive means no such curve, though single readings can be large; an effect the other way counts as inactive or inconclusive.

SMILES | ELG1 DNA repair | BRCA1 expr act | RORgamma inh | Giardia killer | Gal4-VP16 FLuc | p53 reactivator
CSc1ccccc1NC(=O)c1ccc(N2CCCC2=O)cc1 | u | 10µM | x | n | x | u
COc1ccc(OC)c2c(N3CCN(C)CC3)cc(C(F)(F)F)nc12 | n | n | n | n | n | n
CCOc1cc(NC(=S)NCC2CCCO2)c(OCC)cc1NC(=O)c1cccc(F)c1 (configuration not stated) | u | n | 3.5µM | n | 4.5µM | n
Cn1c(NNC(=O)CCC2CCCCC2)cc(=O)n(C)c1=O | n | n | n | n | n | n
CC(C)(C)NC(=O)COC(=O)c1c2c(nc3ccccc13)CCC2 | u | n | n | n | n | n
COc1cccc(NC(=S)NCc2ccncc2)c1 | n | n | n | n | n | n
COc1ccc(S(=O)(=O)N(C)c2ccc(C(=O)Nc3cccnc3)cc2)cc1 | 23.1µM | n | u | n | n | n
COc1cc(NC(=O)C2=C(N3CCOCC3)/C(=C\c3ccc(Br)cc3)CC2)cc(OC)c1OC | 18.4µM | n | u | n | n | n
O=C(OCC(=O)N(Cc1ccccc1)Cc1ccccc1)c1cccc(O)c1 | n | n | x | n | x | n
COc1ccc(/C=C2/C(=O)ON=C2c2ccccc2)cc1OC | u | n | n | n | u | n
CS(=O)c1nc(-c2ccc(Br)cc2)cc(-c2ccccc2)c1C#N (configuration not stated) | u | n | 7.9µM | n | 14µM | n
CCOC(=O)Cc1csc(NC(=S)NC(=O)c2cc(OC)cc(OC)c2)n1 | u | n | u | n | u | n
COc1cccc(-n2ccnc2SCC(=O)Nc2ccccc2F)c1 | u | n | u | n | n | n
COc1ccc(CCN2C(=S)NC3CC2(C)Oc2ccc([N+](=O)[O-])cc23)cc1OC (configuration not stated) | 25.9µM | n | 15.8µM | n | u | n
COc1ccccc1CNc1ccc(-c2nc(-c3cccc(C)c3)no2)cc1[N+](=O)[O-] | x | n | x | x | x | x
O=C(CCN1C(=O)/C(=C/c2ccccc2Cl)SC1=S)N1CCCC1 | u | n | 8.9µM | n | n | n
CCOc1ccccc1NC(=S)N1CCN(c2ccc(OC)cc2)CC1 | n | n | 11.2µM | n | 17.8µM | n
Cc1ccc2cccc(NC(=S)NC(=O)c3ccccc3)c2n1 | n | n | 1.8µM | n | 7.9µM | n
COc1ccc(OC)c(S(=O)(=O)N2CCC(C(=O)NCC3CCCO3)CC2)c1 (configuration not stated) | n | n | n | n | n | n
Cc1ccc(/C=N/Nc2nnc(Cc3ccccc3)c(=O)[nH]2)o1 | n | n | u | n | n | n
Cc1ccccc1CC(=O)Nc1ccc2c(c1)CCC2 | u | n | n | u | n | u
COc1ccccc1NC(=S)NC(=O)c1ccc(-c2ccc(Cl)cc2)o1 | n | n | 1.8µM | n | u | n
CSc1ncccc1C(=O)Nc1cccc(S(=O)(=O)N2CCCC2)c1 | n | n | x | n | x | n
COc1ccccc1NC(=O)C(C)N1C(=O)c2ccccc2C1=O (configuration not stated) | n | n | n | n | n | n
CCN(CC)c1ccc(N=Cc2ccc([N+](=O)[O-])o2)cc1 | n | n | u | n | 22.4µM | n
SMILES | ELG1 DNA repair | BRCA1 expr act | RORgamma inh | Giardia killer | Gal4-VP16 FLuc | p53 reactivator
COc1ccc(C)cc1Nc1nc(-c2c[nH]c3ccccc23)cs1 | n | n | n[10 µM] | n | n | n
CC(C)(C)OC(=O)N1CCN(C(=O)c2[nH]cnc2C(=O)N[C@@H](Cc2ccccc2)C(=O)OCc2ccccc2)CC1 | n | n | 11.2µM | n | u | n
N#C/C(=C\c1c(N(Cc2ccccc2)Cc2ccccc2)nc2ccccn2c1=O)C(N)=O | 16µM | n | u | n | 7.1µM | n
CN(CC(=O)Nc1ccc(N2CCOCC2)cc1)C(=O)c1cc(S(=O)(=O)N(C)C)ccc1Cl | u | n | n | n | n | n
Cc1ccc(C)c(NC(=S)N/N=C2\CCc3ccccc32)c1 | u | n | 7.1µM | n | 10µM | n
CCCc1ccc(OCc2ccc(C(=O)N3CCCC3)o2)cc1 | n | n | u | n | n | n
O=C(NCCCN1CCOCC1)c1ccc(N2CCOCC2)c([N+](=O)[O-])c1 | n | n | n | n | n | n
COc1ccc(C(=O)CCS(=O)(=O)c2ccc(F)cc2)cc1OC | n | x | n | x | n | n
COc1ccccc1C(=O)NC(=Nc1nc2ccccc2o1)NC(=O)c1ccccc1OC | u | n | 0.794µM | n | u | n
CC(/C=N/Nc1nc(N2CCCCC2)nc(N2CCCCC2)n1)=C\c1ccccc1 | n | n | u | n | n | n
O=C(NCc1cccnc1)c1ccc([N+](=O)[O-])o1 | n | n | n | -90 | n | n
